Assay outcomes (PubChem)
FLuc counter – qHTS profiling assay for firefly luciferase inhibitor/activator using purifed enzyme and Km concentrations of substrates (counterscreen for miR-21 project); Luciferin 4-monooxygenase (Photinus pyralis), P08659; purified FLuc, Km substrates, luminescence inhibition; Potency, µM (top dose mostly 57.5 µM), most hits filed as inhibitors; 6.9% of 360,000 active; AID 588342, 2011; also: nearly all actives have a fitted effect of over 55% in size
Target sequence (P08659 whole entry, looked up): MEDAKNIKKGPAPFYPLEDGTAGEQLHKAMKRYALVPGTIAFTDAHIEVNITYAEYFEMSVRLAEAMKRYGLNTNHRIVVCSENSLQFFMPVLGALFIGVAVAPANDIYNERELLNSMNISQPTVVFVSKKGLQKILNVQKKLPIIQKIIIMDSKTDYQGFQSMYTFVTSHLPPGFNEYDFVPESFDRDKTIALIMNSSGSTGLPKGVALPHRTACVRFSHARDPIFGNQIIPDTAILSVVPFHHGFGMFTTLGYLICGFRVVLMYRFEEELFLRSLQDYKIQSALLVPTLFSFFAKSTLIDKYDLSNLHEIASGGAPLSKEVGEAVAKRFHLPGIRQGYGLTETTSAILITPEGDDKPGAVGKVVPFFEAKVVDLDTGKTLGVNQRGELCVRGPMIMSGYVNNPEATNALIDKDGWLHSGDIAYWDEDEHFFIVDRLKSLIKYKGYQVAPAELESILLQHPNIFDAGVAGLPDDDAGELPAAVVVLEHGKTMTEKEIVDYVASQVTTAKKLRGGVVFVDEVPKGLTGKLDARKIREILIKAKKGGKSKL
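Biochemical qHTS of compounds, final roughly 60 µM downward over six points, against 10 nM purified firefly luciferase using Km concentrations of substrates (10 uM D-luciferin, 10 uM ATP) in Tris acetate pH 7.5 buffer; luminescence output.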
ELG1 genotoxic – qHTS screen for small molecules that induce genotoxicity in human embryonic kidney (HEK293T) cells expressing luciferase-tagged ELG1; HEK293T ELG1-luciferase reporter, luminescence, 16 h; Potency, µM (highest dose often 46 µM), usual class: activators; 1.3% of 330,000 active; also: nearly all actives have a fitted effect of over 60% in size
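ELG1-luciferase HEK293T cells, 2,000/well; compound pinned in; 16 hr, 37 °C, 5% CO2; ONE-Glo, 30 min RT; luminescence on CCD imager.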
Rab9 promoter act – qHTS Assay for Rab9 Promoter Activators; Huh7 Rab9 promoter-luciferase reporter, luminescence, 24 h; 2.8% of 320,000 active; Potency, µM (doses to about 9.22 µM), actives largely listed as activators; also: nearly all actives have a fitted effect of over 60% in size
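Stable Rab9-luc Huh7, 1500 cells/well, 2 h settle; cmpd in DMSO, 24 h, 37 °C/5% CO2; luciferase reagent 10 min RT; luminescence.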
NPC1 promoter act – qHTS Assay for NPC1 Promoter Activators | Potency, µM (series often up to 9.22 µM), hits mostly activators | Huh7 NPC1 promoter luciferase reporter, 24 h | 2.4% of 320,000 active | AID 485313, 2010; also: nearly all actives have a fitted effect of over 60% in size
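Huh7 reporter cells (NPC1 promoter driving luciferase) are dosed with compound for 24 h at 37 °C, 5% CO2; luciferase detection reagent is then added and luminescence measured after 10 min at ambient temperature.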
KinaseGlo FLuc – Counterscreen for Luciferase (Kinase-Glo TM) Inhibition. 0.28% of 200,000 active. Kinase-Glo luciferase, ATP luminescence, 8 min. Potency, µM (titrated, usually from 38.3 µM), usual class: inhibitors; also: nearly all actives have a fitted effect of over 60% in size
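Recombinant Kinase-Glo luciferase, 10 uM ATP (linear range), luciferin; imidazole pH 7.2 / KCl / MgCl2 / Tween / BSA buffer; 8 min RT; luminescence.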
SMN2 splice enh – qHTS Assay for Enhancers of SMN2 Splice Variant Expression | HEK293 SMN2-luciferase splicing reporter, luminescence, 30-36 h | Potency, µM (doses to about 46.1 µM), usual class: activators | 2.8% of 210,000 active; also: nearly all actives have a fitted effect of over 55% in size
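HEK293 cells carry an SMN2 minigene-luciferase reporter in which exon 7 inclusion puts luciferase in frame. Cells were seeded at 2000 cells/well, attached for 10-12 hours, then exposed to compounds for 30-36 hours at 37C before ONE-Glo luminescence.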
Hits are given with their value; - = inactive; ? = inconclusive; . = not tested or not shown; [ ] = dose if it differs, or a comment. Rows were chosen to be rich in hits. Some 7.5% of all compounds tested hit in one or more screens of this group. Calls follow the shape of the dose curve; as a rule, active = well fitted curve in the direction sought with a large enough effect; inconclusive = small, poorly fitted or top-dose-only effect, or another doubt; inactive = no such curve, though single readings can be large; an effect the other way counts as inactive or inconclusive.

SMILES	FLuc counter	ELG1 genotoxic	Rab9 promoter act	NPC1 promoter act	KinaseGlo FLuc	SMN2 splice enh
Cc1cc(-c2nc3ccccc3[nH]2)ccc1N	4.3µM	?	0.56µM	0.89µM	10µM	6.3µM
CC(=O)N1CCc2c(sc3c2c(=O)n(CCc2ccccc2)c(=O)n3Cc2ccc(F)cc2)C1	-	.	.	.	.	-
Cc1ccc(O)c(NC(=O)/C=C/C(=O)O)c1	-	-	-	-	-	-
Cc1cccc(C(C)C)c1NC(=O)COC(=O)CCN1C(=O)C2CC=CCC2C1=O (centres undefined)	-	-	-	-	.	.
COc1ccc(/C=N/NC(=O)C2COc3ccccc3O2)cc1OC (centres undefined)	19µM	-	-	-	-	-
O=c1[nH]c2cc(C(F)(F)F)c(N3CCOCC3)cc2n(CP(=O)(O)O)c1=O	.	.	.	.	-	.
O=C(CC(C(=O)O)c1cccc(Cl)c1Cl)c1ccccc1 (centres undefined)	-	-	-	-	.	.
Cc1ccccc1NC(=O)c1ccc2[nH]c(C)c(C)c2c1	21.3µM	.	.	.	.	.
O=C(Nc1nccs1)c1ccc(Cl)s1	?	?	?	?	-	-
O=C(N/N=C\c1cccc(Cl)c1)c1ccc(Cn2cc(Br)c([N+](=O)[O-])n2)o1	5.4µM	-	-	-	-	-
Cc1ccc2oc(-c3ccc(NC(=O)c4ccncc4)cc3O)nc2c1	?	?	-	-	-	.
Cc1occc1C(=O)Nc1cc(C(F)(F)F)ccc1Cl	-	-	-	-	-	25.1µM
N#CC(=C(\N)Sc1ccccc1N)/C(C#N)=C(/N)Sc1ccccc1N	.	.	-	-	-	-
COc1cc(NC(=O)c2cccs2)ccc1NC(=O)c1ccco1	?	18µM	?	-	-	11µM
COc1nc(-c2ccccc2)ccc1-c1noc(C)n1	?	.	.	.	-	-
N#C/C(=C\c1ccc(O)cc1)c1nc2ccccc2o1	11µM	?	?	?	.	.
Cc1cccc(C(=O)N2CCCC(N3CCN(c4ccccc4)CC3)C2)n1 (centres undefined)	-	-	-	-	.	.
COc1ccc(-n2nc(C(=O)NCC(=O)NC(C)C)c3ccccc3c2=O)cc1	-	-	-	-	.	.
CC1CCC(N2CC(=O)N(C3CCCCC3)C(c3ccc(Cl)cc3)C2=O)CC1 (centres undefined)	-	.	.	.	.	.
CC(=O)c1cc(C(=O)Nc2ccc3ccccc3c2)c(C)o1	-	-	-	-	.	.
Clc1ccc(-c2cc(CSc3cccc(Cl)c3)on2)cc1	?	-	-	-	-	-
Cc1cc(C)n(C(=O)CNC(=O)c2ccc(Cl)cc2Cl)n1	6.7µM	-	-	-	.	.
Cc1cc2nn(-c3ccc(F)cc3)nc2cc1NC(=O)c1cccc2c(Cl)cccc12	-	.	.	.	.	-
COC(=O)CCC(=O)NNC(=O)C1CC1(c1ccccc1)c1ccccc1 (centres undefined)	-	-	-	-	.	.
CCOc1ccc(S(=O)(=O)NCCC(=O)NCC(c2ccc(F)cc2)N2CCOCC2)cc1 (centres undefined)	-	-	-	-	.	.
SMILES	FLuc counter	ELG1 genotoxic	Rab9 promoter act	NPC1 promoter act	KinaseGlo FLuc	SMN2 splice enh
CCOc1ccc(C(=O)NCC(=O)OCC(=O)Nc2ccccc2OC)cc1	23.9µM	-	-	-	-	-
Cc1cccc(CCNc2nc3ccc(C)cc3n3cnnc23)c1	17µM	?	-[1.84 µM]	?	.	.
O=C(N/N=C/c1cccc(Oc2ccccc2)c1)c1ccccc1F	17µM	?	-	-	.	.
CN1CCC(=O)N([C@H](CSc2ccc(Br)cc2)c2ccccc2)CC1	17µM	?	?	?	.	.
CC(NC(=O)C(=O)Nc1c2c(nn1-c1ccc(F)cc1)CSC2)c1ccccc1 (centres undefined)	-	.	.	.	.	.
O=C(N/N=C/c1sc2ccccc2c1O)c1ccccc1	17µM	?	-	-	-	-
CSc1nc2sc3c(c2c(=O)n1-c1ccc(F)c(Cl)c1)CCN(C(C)=O)C3	-	.	.	.	.	-
O=C(OCC(=O)C12CC3CC(CC(C3)C1)C2)c1ccc(O)cc1	.	-	.	.	.	.
CCN(CC)c1ccc(/C=N/NC(=O)OC(C)(C)C)cc1	10.7µM	?	2.82µM	?	.	.
CC1CCCN(c2nc3ccsc3c(=O)s2)C1 (centres undefined)	15µM	13µM	?	?	-	22µM
CCOc1ccc(/C=N/NC(=O)c2ccccc2NC(=O)c2ccc(OC)cc2)cc1	0.379µM	-	?	?	?	-
COc1ccc(C2(c3ccc(OC)cc3)NC(=O)N(CC(=O)N(C)c3ccccc3)C2=O)cc1	19µM	?	2.2µM	3.5µM	.	.
Cc1cc(C(=O)CN2C(=O)C(=O)N(Cc3ccccc3)C2=O)c(C)n1-c1ccccc1F	19µM	-	-	-	-	-
Clc1ccc(SCc2cn3ccccc3n2)cc1	9.5µM	?	2.5µM	?	-	11µM
Cc1ccc(NC(=O)Cn2c(=O)n(CCC(C)C)c(=O)c3cccnc32)cc1C	-	.	.	.	.	-
Cc1cc(=O)[nH]c(SCCOc2ccc3c(c2)CCC3)n1	7.57µM	.	.	.	-	12.6µM
O=c1c2c(nc3cc(-c4ccc(Cl)cc4)[nH]n13)CCS2	2.1µM	?	?	3.5µM	-	13µM
Cc1c(Cl)cccc1NC(=O)c1cc2sccc2n1Cc1ccc(F)cc1	-	.	.	.	.	-
O=C(Nc1nnc(C2CC2)s1)c1ccc(S(=O)(=O)c2ccccc2)cc1	-	-	-	-	-	-
O=C(CSc1ncnc2sc3c(c12)CCCC3)c1ccco1	12µM	-	?	-	-	-
c1ccc2nc3c(nc2c1)OCC1CCCCN31 (centres undefined)	3.79µM	?	2.51µM	4.47µM	.	.
O=C(Nc1cccnc1)c1ccc2c(c1)C(=O)N(CC1CCCO1)C2=O (centres undefined)	-	-	-	-	-	-
CN(C)C(=O)COC(=O)/C=C/c1cn(-c2ccccc2)nc1-c1cccs1	19µM	-	-	-	-	-
CCN(CC)c1ccc(/C=C(/C#N)c2nc3ccccc3[nH]2)c(OC(C)C)c1	2.7µM	-	?	-	-	-
CCC(=O)c1ccc(OCc2ccc(C(=O)OC)cc2)c(OC)c1	-	-	-	-	-	?
O=C(CN(Cc1ccccc1)C(=O)CCl)c1cccc(Br)c1	-	-	-	-	.	.
NC(=O)NS(=O)(=O)Oc1ccccc1	-	-	-	-	.	.
Cc1c(C)c(C)c2[nH]c(-c3ccc4c(c3)OCO4)nc2c1C	4.78µM	-	-	-	.	.
O=C(COc1ccc(-c2nnco2)cc1)Nc1ccc(C(F)(F)F)cc1	-	-	-	-	.	.
CC(C)(C)CC(=O)Nc1nnc(-c2cccs2)s1	-	-	3.2µM	3.2µM	-	13µM
